# Source: PubChem BioAssay (NCATS)
# A number with no mark means an inactive call. Inconclusive results are not listed. Where a call stands in place of a potency, no number is given. Calls of active or inactive are those of the source. The call rests on the fitted dose curve; in most records, active means well fitted curve in the direction sought with a large enough effect; inconclusive means small, poorly fitted or top-dose-only effect, or another doubt; inactive means no such curve, though single readings can be large; an effect the other way counts as inactive or inconclusive.
# Columns and labels:
# [1] = tested on: Zika virus NS2B-NS3 protease (linked construct); assay: Primary screen NINDS Rhodamine qHTS for Zika virus inhibitors (AID 1347160); further: nearly all actives have a fitted effect of over 55% in size
# Outline: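 Kinetic fluorescence (Ex 480 nm, Em 540 nm) over 15 min with 1.5 microM Rhodamine110 peptide and 25 nM linked protease.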
# [2] = Primary qHTS for inhibitors of nuclear receptor binding SET domain protein 2 (NSD2) in an isogenic RCH-ACV NSD2 p.E1099K mutant (9B) (AID 1645876); further: nearly all actives have a fitted effect of over 70% in size; further: potency means the concentration at half of the fitted maximal effect
# [3] = Primary qHTS for inhibitors of nuclear receptor binding SET domain protein 2 (NSD2) in an RCH-ACV wild type WT cells (2C) (AID 1645877); further: nearly all actives have a fitted effect of over 70% in size; further: potency means the concentration at half of the fitted maximal effect
# [4] = molecular target: Glutathione peroxidase 1 (Homo sapiens) (UniProt P07203); assay: Primary qHTS Assay for Inhibitors of Recombinant Selenoprotein Glutathione Peroxidase 1 (GPX1) (AID 1845191); further: nearly all actives have a fitted effect of over 65% in size
# Outline: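 GR-coupled assay: compounds preincubated 30 min at room temperature with GPX1, then reaction started with CHP; final 10 nM GPX1, 1 mM GSH, 0.5 mM CHP, 0.5 mM NADPH, 100 nM GR, 0.01% BSA, pH 7.5 Tris buffer. NADPH fluorescence (340/450 nm) read at 0 and 15 min.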
# [5] = molecular target: Phospholipid hydroperoxide glutathione peroxidase GPX4 (Homo sapiens) (UniProt P36969); assay: Primary qHTS Assay for Inhibitors of Recombinant Selenoprotein Glutathione Peroxidase 4 (GPX4) (AID 1845192); further: nearly all actives have a fitted effect of over 65% in size
# Outline: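 GR-coupled assay: recombinant GPX4 preincubated 30 min with compound at room temperature; final 200 nM GPX4, 1 mM GSH, 0.5 mM cumene hydroperoxide, 0.5 mM NADPH, 100 nM GR, 0.01% BSA, pH 7.5 Tris. NADPH fluorescence (340/450 nm) read at 0 and 15 min.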
# [6] = molecular target: Luciferin 4-monooxygenase (Photinus pyralis) (UniProt P08659); assay: Primary firefly luciferase (FLuc) qHTS assay for identification of artifact compounds. (AID 1845220); conditions: outcome: dose series up to 54.1 µM unless noted; further: nearly all actives have a fitted effect of over 60% in size
# Outline: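 Titrated compounds were incubated 15 min at RT, protected from light, with luciferin and ATP at 10 uM; reaction started with 10 nM FLuc, luminescence imaged at 5 min, and concentration-response fitted by Hill equation.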
# [7] = Primary fluorescence-based thiol-reactive (MSTI) qHTS assay for identification of artifact compounds. (AID 1845221);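 further: thiol-reactive compounds lower the probe fluorescence signal; nearly all actives have a fitted effect of over 65% in size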
# Outline: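 qHTS titration of compound; 4 uM MSTI, PBS pH 7.4, 2% DMSO; 1 h RT, dark; fluorescence 525/598 nm; normalized to Acetyl-MSTI and MSTI; 4-parameter Hill fit.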
# [8] = tested on: Nanoluciferase (engineered Oplophorus gracilirostris luciferase); assay: Primary Nanoluciferase (NLuc) qHTS assay for identification of artifact compounds. (AID 1845222);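 further: NLuc secreted into diluted conditioned medium of S16 cells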
# Outline: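 qHTS format, against NLuc in S16 cell-conditioned medium. Nano-Glo substrate 1:100 was added after 15 min at room temperature. Luminescence was taken after a further 5 min.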
# CRL-7250 = normal cell line; assay: Cytotoxic Profiling of Annotated Libraries Using Quantitative High-Throughput Screening (AID 1296008); conditions: Five cell lines viability, CellTiter-Glo ATP luminescence, 48-72 h; max response: stronger effect = lower value; further: nearly all actives have a fitted effect of over 60% in size; further: potency means the concentration at half of the fitted maximal effect
# Outline: (§1)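 Cells exposed to compounds for 48 or 72 hr at 37 degrees Celsius. Viability read as ATP-coupled luminescence with CellTiter-Glo after 10 min at room temperature.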
# HEK293 = assay: as above; conditions: Five cell lines viability, CellTiter-Glo ATP luminescence, 48-72 h; max response: stronger effect = lower value
# Outline: as §1
# HaCat = assay: as above; conditions: Five cell lines viability, CellTiter-Glo ATP luminescence, 48-72 h; max response: stronger effect = lower value
# Outline: as §1
# NIH3T3 = assay: as above; conditions: Five cell lines viability, CellTiter-Glo ATP luminescence, 48-72 h; max response: stronger effect = lower value
# Outline: as §1
# CASKI = assay: Primary qHTS to identify gynecologic anti-cancer compounds using libraries of approved drugs and bioactive compounds (AID 1345084); conditions: Gynecologic cancer cell panel viability, ATPlite luminescence, 48 h; series mostly up to 57.5 µM; further: nearly all actives have a fitted effect of over 55% in size; further: potency means the concentration at half of the fitted maximal effect
# Outline: (§2)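 Cells, 1,000 per well, were allowed to settle for 16 h at 37 C before compound addition. Five concentrations were tested for 48 h, and viability was read by ATPlite luminescence after 15 min at room temperature.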
# Es-2 = assay: as above; conditions: Gynecologic cancer cell panel viability, ATPlite luminescence, 48 h; series mostly up to 57.5 µM
# Outline: as §2
# PA-1 = assay: as above; conditions: Gynecologic cancer cell panel viability, ATPlite luminescence, 48 h; series mostly up to 57.5 µM
# Outline: as §2
# Tov-21-G = assay: as above; conditions: Gynecologic cancer cell panel viability, ATPlite luminescence, 48 h; series mostly up to 57.5 µM
# Outline: as §2
# Tov112D = assay: as above; conditions: Gynecologic cancer cell panel viability, ATPlite luminescence, 48 h; series mostly up to 57.5 µM
# Outline: as §2
# C33A = assay: as above; conditions: Gynecologic cancer cell panel viability, ATPlite luminescence, 48 h; series mostly up to 57.5 µM
# Outline: as §2
# OV90 = assay: as above; conditions: Gynecologic cancer cell panel viability, ATPlite luminescence, 48 h; series mostly up to 57.5 µM
# Outline: as §2
# Hek293T = assay: as above; conditions: Gynecologic cancer cell panel viability, ATPlite luminescence, 48 h, control line for the selectivity index; series mostly up to 57.5 µM
# Outline: as §2
# Sequence of Phospholipid hydroperoxide glutathione peroxidase GPX4 (Homo sapiens) (P36969 whole entry, looked up): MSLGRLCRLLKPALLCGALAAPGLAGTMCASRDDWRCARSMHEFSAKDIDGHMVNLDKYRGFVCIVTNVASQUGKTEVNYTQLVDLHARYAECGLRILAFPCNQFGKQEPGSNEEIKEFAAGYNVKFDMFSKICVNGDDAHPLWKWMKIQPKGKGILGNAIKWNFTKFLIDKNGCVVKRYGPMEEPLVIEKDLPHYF
# Sequence of Glutathione peroxidase 1 (Homo sapiens) (P07203 whole entry, looked up): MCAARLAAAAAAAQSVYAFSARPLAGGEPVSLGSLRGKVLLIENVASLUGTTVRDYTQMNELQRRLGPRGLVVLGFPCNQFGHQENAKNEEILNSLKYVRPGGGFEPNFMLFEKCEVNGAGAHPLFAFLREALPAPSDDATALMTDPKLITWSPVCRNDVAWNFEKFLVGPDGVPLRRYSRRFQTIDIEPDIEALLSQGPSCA
compound,measurement,setting,value
Cc1ccccc1CN1CCC(N2CCC(n3c(=O)[nH]c4ccccc43)CC2)CC1,Potency,[1],inactive
same,Potency,[2],inactive
same,Potency,[3],inactive
same,Potency,[4],inactive
same,Potency,[5],inactive
same,outcome,[6],inactive
same,Potency,[7],inactive
same,Potency,[8],inactive
same,Potency,CRL-7250,7.31 µM (active)
same,Potency,HEK293,6.51 µM (active)
same,max response,HaCat,0.939%
same,outcome,NIH3T3,inactive
same,Potency,CASKI,inactive
same,Potency,Es-2,inactive
same,Potency,PA-1,inactive
same,Potency,Tov-21-G,inactive
same,Potency,Tov112D,inactive
CCCCN1[C@@H]2CC[C@H]1CC(OC(c1ccc(F)cc1)c1ccc(F)cc1)C2 (some centres undefined),Potency,[1],inactive
same,Potency,[2],12.9 µM (active)
same,Potency,[3],9.16 µM (active)
same,Potency,[4],inactive
same,Potency,[5],inactive
same,outcome,[6],inactive
same,Potency,[7],inactive
same,Potency,[8],inactive
same,max response,CRL-7250,-21.5%
same,Potency,HEK293,23.1 µM (active)
same,max response,HaCat,-29%
same,Potency,C33A,22.4 µM (active)
same,Potency,OV90,12.6 µM (active)
same,Potency,PA-1,14.1 µM (active)
same,Potency,Tov-21-G,inactive
CCC1=CC2CN3CCc4c([nH]c5ccccc45)[C@@](C(=O)OC)(C2)[C@@H]13,Potency,[1],inactive
same,Potency,[4],inactive
same,outcome,[6],inactive
same,Potency,[8],inactive
same,max response,CRL-7250,-21.4%
same,max response,HEK293,-6.65%
same,max response,HaCat,-7.15%
same,Potency,C33A,inactive
same,Potency,CASKI,inactive
same,Potency,Es-2,inactive
same,Potency,Hek293T,inactive
same,Potency,OV90,inactive
same,Potency,PA-1,inactive
same,Potency,Tov-21-G,inactive
same,Potency,Tov112D,inactive
C[C@@H]1CN(Cc2ccc(F)cc2)CCN1C(=O)COc1ccc(Cl)cc1NC(N)=O,Potency,[1],inactive
same,Potency,[4],inactive
same,Potency,[5],inactive
same,outcome,[6],inactive
same,Potency,[7],inactive
same,Potency,[8],inactive
same,Potency,CRL-7250,0.731 µM (active)
same,Potency,HEK293,1.3 µM (active)
same,max response,HaCat,-27%
same,Potency,C33A,2.51 µM (active)
same,Potency,OV90,8.91 µM (active)
same,Potency,Tov-21-G,inactive
CN[C@@H]1C[C@H]2O[C@@](C)([C@@H]1OC)n1c3ccccc3c3c4c(c5c6ccccc6n2c5c31)C(=O)NC4,Potency,[2],0.0372 µM (active)
same,Potency,[3],0.059 µM (active)
same,Potency,[4],inactive
same,outcome,[6],inactive
same,Potency,[7],inactive
same,Potency,[8],inactive
same,Potency,CRL-7250,0.0037 µM (active)
same,Potency,HEK293,0.231 µM (active)
same,Potency,HaCat,0.184 µM (active)
same,Potency,C33A,1.26 µM (active)
same,Potency,CASKI,0.251 µM (active)
same,Potency,Es-2,0.631 µM (active)
same,Potency,Hek293T,4.47 µM (active)
same,Potency,OV90,0.316 µM (active)
same,Potency,PA-1,0.251 µM (active)
same,Potency,Tov112D,0.891 µM (active)
C=C1[C@@H](C)C2[C@H](Cc3ccccc3)NC(=O)[C@@]23C(/C=C/C[C@H](C)C[C@@](C)(O)/C=C/[C@@H]3OC(C)=O)[C@@H]1O (some centres undefined),Potency,[1],inactive
same,Potency,[2],0.817 µM (active)
same,Potency,[3],0.205 µM (active)
same,Potency,[4],inactive
same,Potency,[5],inactive
same,outcome,[6],inactive
same,Potency,[7],inactive
same,Potency,[8],inactive
same,Potency,CRL-7250,0.461 µM (active)
same,Potency,HEK293,0.731 µM (active)
same,Potency,HaCat,0.13 µM (active)
same,Potency,C33A,inactive
same,Potency,Es-2,inactive
same,Potency,Hek293T,inactive
same,Potency,PA-1,3.98 µM (active)
C[C@@]1(CO)[C@H](O)CC[C@@]2(C)[C@H]1CC[C@H]1C[C@@H]3C[C@@]12CC[C@]3(O)CO,Potency,[2],3.19 µM (active)
same,Potency,[3],2.84 µM (active)
same,Potency,[4],inactive
same,Potency,[5],inactive
same,outcome,[6],inactive
same,Potency,[7],inactive
same,Potency,[8],inactive
same,max response,CRL-7250,-2.86%
same,Potency,HEK293,2.55 µM (active)
same,Potency,HaCat,9.04 µM (active)
same,Potency,NIH3T3,6.4 µM (active)
same,Potency,C33A,inactive
same,Potency,CASKI,inactive
same,Potency,Hek293T,inactive
same,Potency,Tov-21-G,inactive
Nc1ncnc2c1ncn2[C@@H]1O[C@@H]2COP(O)(=S)O[C@H]2[C@H]1O (some centres undefined),"activity change, negative = inhibition",[1],16.2% [at 10.7 µM]
same,outcome,[2],inactive [at 9.23 µM]
same,outcome,[3],inactive [at 9.23 µM]
same,outcome,[4],inactive [at 9.52 µM]
same,outcome,[5],inactive [at 9.73 µM]
same,outcome,[6],inactive [at 11.6 µM]
same,"activity change, negative = thiol reactive",[7],-11.9% [at 11.5 µM]
same,"activity, negative = inhibition",[8],0.0656% [at 11.6 µM]
same,max response,CRL-7250,1.79%
same,outcome,HEK293,inactive
same,max response,NIH3T3,4.38%
same,"activity change, negative = cytotoxicity",C33A,2.33% [at 11.6 µM]
same,"activity change, negative = cytotoxicity",CASKI,-3.97% [at 11.6 µM]
same,"activity change, negative = cytotoxicity",Es-2,5.19% [at 11.6 µM]
same,"activity change, negative = cytotoxicity",Hek293T,0.669% [at 11.6 µM]
same,"activity change, negative = cytotoxicity",OV90,0.349% [at 11.6 µM]
same,"activity change, negative = cytotoxicity",PA-1,15.5% [at 11.6 µM]
same,"activity change, negative = cytotoxicity",Tov-21-G,2.4% [at 11.6 µM]
same,"activity change, negative = cytotoxicity",Tov112D,7.56% [at 11.6 µM]
CCC1C2CC3C4N(C)c5ccccc5C45CC(C2C5O)N3C1O (centres undefined),Potency,[1],inactive
same,Potency,[2],inactive
same,Potency,[3],inactive
same,Potency,[4],inactive
same,Potency,[5],inactive
same,outcome,[6],inactive
same,Potency,[8],inactive
same,max response,CRL-7250,-9.12%
same,outcome,HEK293,inactive
same,max response,NIH3T3,2.24%
same,Potency,C33A,inactive
same,Potency,CASKI,inactive
same,Potency,Es-2,inactive
same,Potency,Hek293T,inactive
same,Potency,OV90,inactive
same,Potency,PA-1,inactive
same,Potency,Tov-21-G,inactive
same,Potency,Tov112D,inactive
C=C1[C@@H](C)[C@H]2[C@H](Cc3ccccc3)NC(=O)[C@]23[C@H](OC(C)=O)/C=C/[C@](C)(O)C(=O)[C@@H](C)C/C=C/[C@H]3[C@@H]1O,Potency,[1],inactive
same,Potency,[2],0.728 µM (active)
same,Potency,[3],0.258 µM (active)
same,Potency,[4],inactive
same,Potency,[5],inactive
same,outcome,[6],inactive
same,Potency,[7],inactive
same,Potency,[8],inactive
same,Potency,CRL-7250,0.259 µM (active)
same,Potency,HEK293,0.731 µM (active)
same,Potency,HaCat,23.1 µM (active)
same,Potency,C33A,inactive
same,Potency,CASKI,inactive
same,Potency,Hek293T,inactive
same,Potency,OV90,1.26 µM (active)
same,Potency,PA-1,1.78 µM (active)
same,Potency,Tov112D,inactive
